# Assay results reported in PubChem BioAssay (EPA / NIEHS).
# Inconclusive results are not listed. The source made the active and inactive calls. Rule for the calls: active = hit-call score of the fitted dose curve at least 0.9, where 1 is the maximum; inconclusive = response in the unintended direction; inactive = score below 0.9.
# Molecular target: human Caspase 2 (CASP2), CASP2 (gene 835) (UniProt P42575)
# Assay: NVS_ENZ_hCASP2: NovaScreen (NVS) Enzymatic Assay for human Caspase 2 (CASP2) (AID 2283135)
# Outline: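 Single-point duplicate testing at 25 uM preceded concentration series topping at 50 uM. Activity of the recombinant E. coli-derived protease was followed by fluorescent substrate cleavage 1 h post-dosing, relative to DMSO.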
# Chain of human Caspase 2 (CASP2), CASP2 (gene 835) (P42575 whole entry, looked up): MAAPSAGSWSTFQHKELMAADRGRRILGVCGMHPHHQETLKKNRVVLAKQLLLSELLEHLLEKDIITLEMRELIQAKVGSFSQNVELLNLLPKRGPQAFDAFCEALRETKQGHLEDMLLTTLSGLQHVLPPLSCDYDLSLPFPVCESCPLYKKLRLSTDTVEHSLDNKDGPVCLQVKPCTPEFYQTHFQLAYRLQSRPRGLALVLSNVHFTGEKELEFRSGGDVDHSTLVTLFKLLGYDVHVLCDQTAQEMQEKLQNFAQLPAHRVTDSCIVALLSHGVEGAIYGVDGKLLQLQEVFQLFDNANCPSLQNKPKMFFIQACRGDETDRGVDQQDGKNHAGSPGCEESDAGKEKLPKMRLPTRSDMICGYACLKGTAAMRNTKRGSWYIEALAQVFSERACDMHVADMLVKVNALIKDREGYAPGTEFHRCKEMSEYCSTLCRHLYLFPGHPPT
row,SMILES,outcome
1,CC(Cl)(Cl)C(=O)O,inactive
2,CCCCN(CCCC)SN(C)C(=O)Oc1cccc2c1OC(C)(C)C2,inactive
3,CCOP(=S)(OCC)SCSCC,inactive
4,COCCOCCO,inactive

# Molecular target: human AKT serine/threonine Kinase 1 (AKT1), AKT1 (gene 207) (UniProt P31749)
# Assay: NVS_ENZ_hAKT1: NovaScreen (NVS) Enzymatic Assay for human AKT serine/threonine Kinase 1 (AKT1) (AID 2283138)
# Outline: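 Fluorescence and mobility-shift readout of kinase activity, taken 1 h post-dosing in a cell-free format with recombinant protein. Primary screen at 25 uM in duplicate; hits (e.g. 30% inhibition) retested in concentration series topping at 50 uM.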
# Chain of human AKT serine/threonine Kinase 1 (AKT1), AKT1 (gene 207) (P31749 whole entry, looked up): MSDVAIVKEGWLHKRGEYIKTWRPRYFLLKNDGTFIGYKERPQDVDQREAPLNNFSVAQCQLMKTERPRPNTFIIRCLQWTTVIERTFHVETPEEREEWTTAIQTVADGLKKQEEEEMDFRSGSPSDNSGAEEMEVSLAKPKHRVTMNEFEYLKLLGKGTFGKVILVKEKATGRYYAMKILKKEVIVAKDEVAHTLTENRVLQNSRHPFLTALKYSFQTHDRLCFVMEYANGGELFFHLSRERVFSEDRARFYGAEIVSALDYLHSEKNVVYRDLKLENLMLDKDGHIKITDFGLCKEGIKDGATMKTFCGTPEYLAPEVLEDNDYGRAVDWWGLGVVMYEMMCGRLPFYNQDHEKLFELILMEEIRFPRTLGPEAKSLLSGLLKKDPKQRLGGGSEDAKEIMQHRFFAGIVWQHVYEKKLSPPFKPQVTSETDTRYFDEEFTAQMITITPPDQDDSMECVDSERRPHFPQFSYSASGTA
row,SMILES,outcome
1,CCOP(=S)(Oc1ccc([N+](=O)[O-])cc1)c1ccccc1 (stereo unspecified),inactive
2,CC(C)(C)OOC(C)(C)C,inactive
3,Cc1cccc(N)c1,inactive
4,CCOP(=S)(OCC)SCSCC,inactive

# Molecular target: human Beta-secretase (BACE), BACE1 (gene 23621) (UniProt P56817)
# Assay: NVS_ENZ_hBACE: NovaScreen (NVS) Enzymatic Assay for human Beta-secretase (BACE) (AID 2283140);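 note: hits are inhibitors that reduce fluorescent substrate signal versus DMSO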
# Outline: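 SF9-expressed enzyme, cell-free; fluorescent substrate readout after 1 h. Screened at 25 uM single concentration, duplicate; hits retested in concentration series. Activity relative to DMSO baseline, loss-of-signal.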
# Chain of human Beta-secretase (BACE), BACE1 (gene 23621) (P56817 whole entry, looked up): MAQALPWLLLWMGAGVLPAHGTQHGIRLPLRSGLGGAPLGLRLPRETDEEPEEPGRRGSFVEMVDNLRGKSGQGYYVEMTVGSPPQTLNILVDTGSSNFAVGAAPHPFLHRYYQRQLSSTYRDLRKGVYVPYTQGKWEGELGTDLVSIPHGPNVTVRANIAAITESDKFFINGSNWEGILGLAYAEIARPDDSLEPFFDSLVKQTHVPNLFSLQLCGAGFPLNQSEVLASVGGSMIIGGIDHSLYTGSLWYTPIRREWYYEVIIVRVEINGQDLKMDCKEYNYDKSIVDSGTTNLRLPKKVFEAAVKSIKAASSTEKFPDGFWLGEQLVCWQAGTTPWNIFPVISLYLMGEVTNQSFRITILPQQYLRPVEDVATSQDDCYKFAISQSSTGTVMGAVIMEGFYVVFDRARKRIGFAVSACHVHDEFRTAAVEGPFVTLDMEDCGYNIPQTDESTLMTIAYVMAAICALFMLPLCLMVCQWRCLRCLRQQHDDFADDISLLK
SMILES,outcome,AC50
NNC(N)=S,inactive,
CCCN(CCC)c1c([N+](=O)[O-])cc(C(C)C)cc1[N+](=O)[O-],inactive,
O=P(OCC(Br)CBr)(OCC(Br)CBr)OCC(Br)CBr (stereo unspecified),,14.3 µM (active)
